A selection: hits, their analogues and other compounds. The true share with any hit is near 2.6%.
Nrf2 block: inhibitors of Nrf2 signaling; Potency, µM (top dose mostly 46 µM), actives largely listed as inhibitors; A549 ARE-Fluc reporter, luciferase luminescence, 18-24 h; actives 2.1% (n = 360,000); AID 504444; note: nearly all actives have a fitted effect of over 60% in size
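A549 ARE_Fluc cells, 5000/well, 5% FBS OPTI-MEM; compounds in dose-response, 18-24 h at 37 °C/5% CO2; CellTiter-Fluor viability read (Ex 405/Em 525), then BugLite luciferase luminescence = Nrf2 activity.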
TCR activator: activators of T cell receptors. AID 504894. Potency, µM (top dose mostly 9.22 µM), actives largely listed as activators. primary human leukocytes, anti-CD3, IL-2 HTRF, 48 h. 330,000 tested, under 10 active
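1) Mix primary human leukocytes, a-CD3 beads and compound. 2) Incubate 48 hr. 3) Add HTRF IL-2 reagents (a-IL-2-K, a-IL-2-d2).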
A-T KAP1 phos: potential ataxia-telangiectasia treatments restoring KAP-1 phosphorylation; actives 0.19% (n = 320,000); F2112 A-T fibroblasts, KAP-1 phosphorylation AlphaLISA; neocarzinostatin DNA damage 30 min before lysis; Potency, µM (series often up to 57.5 µM), actives largely listed as activators; note: nearly all actives have a fitted effect of over 45% in size
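hTERT-immortalized A-T patient fibroblasts (F2112), 500 cells/well in OPTI-MEM, 1% FBS, got compounds for 60 min, then NCS for 30 min at 37C. Lysates were then assayed for phospho-KAP-1 by AlphaLISA (anti-pKAP1 donor, anti-KAP1 acceptor beads), 6 hr at 25C.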
A549 tox: kills or reduces viability of A549 cells in Nrf2 counter-screen; Potency, µM (doses to about 46 µM), usual class: inhibitors; actives 0.16% (n = 390,000); A549 ARE-Fluc cells, CellTiter-Fluor viability, 18-24 h
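A549 ARE-Fluc cells in 5% FBS OPTI-MEM, 5000 cells/well, rested 2 h then exposed to compounds in concentration-response for 18-24 h at 37 °C. Viability by CellTiter-Fluor fluorescence (Ex 405/Em 525) after 30 min; luciferase luminescence (BugLite, 15 min, RT) read afterwards.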
Nrf2 ARE act: activators of Nrf2 (ARE) signaling. AREc32 ARE-luciferase reporter (MCF7-derived line), luminescence, 24 h. Potency, µM (series often up to 46.1 µM), hits mostly activators. actives 0.31% (n = 410,000); note: nearly all actives have a fitted effect of over 65% in size
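Luminescent ARE reporter assay in AREc32_Fluc cells: overnight plating at 37 deg C, 24 hr compound incubation, Steady-Glo added, 30 min RT before reading.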
CCT chaperon mod: changes cytosolic chaperonin activity. AID 651819. activity change, % (test concentration not listed), hits read low. actives 0.3% (n = 360,000). purified chaperonin ATPase assay, HTRF ADP detection, 30 min; in the data active = activity change below about -30%
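We incubate TRiC, 40 or 20 nM final, with library compounds at 76 uM and 10 uM ATP for 30 min at 37 °C. ADP formed is detected with Transcreener HTRF reagents after 30 min at room temperature.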
A number is an active result; i = inactive; ? = inconclusive; nt = no result given; ! = repeats disagree; [ ] = another dose, or the depositor's remark. Unless noted, calls come from the whole dose curve; as a rule, active = well fitted curve in the direction sought with a large enough effect; inconclusive = small, poorly fitted or top-dose-only effect, or another doubt; inactive = no such curve, though single readings can be large; an effect the other way counts as inactive or inconclusive.

SMILES | Nrf2 block | TCR activator | A-T KAP1 phos | A549 tox | Nrf2 ARE act | CCT chaperon mod
Cc1ccc(Cl)cc1NS(=O)(=O)Cc1ccccc1 | i | nt | i | i | i | i
COc1cc(NC(=S)Nc2cccc(Cl)c2Cl)c(OC)cc1Cl | i | i | i | i | i | i
CC(=O)Nc1ccc2c(c1)C(=Nc1ccc(C)cc1)c1ccccc1-2 | i | i | nt | i | 12.6µM | i
Cc1ccc(NC(=O)Cc2ccc(-n3c(C)nc4cccnc43)cc2)c(Cl)c1 | 21µM | nt | nt | i | i | nt
C#CCOCCOCCOCCNc1nc(N2CCN(C(=O)[C@H](CCCCN)n3cc([C@@H](N)CC(C)C)nn3)CC2)nc(N2CCN(C(=O)[C@H](CCCCN)n3cc([C@@H](N)CC(C)C)nn3)CC2)n1 | i | i | i | i | i | i
Cc1ccc(S(=O)(=O)N2[C@@H](c3ccc(Br)cc3)C(C(=O)O)=C[C@H]2C(C)(C)C)cc1 | ? | i | i | i | i | i
CN(C)S(=O)(=O)c1ccc(N2CCCC2)c(C(=O)NNC(=O)c2ccc(F)cc2)c1 | i | nt | ? | i | i | -61
CC1/C(=N/O)CC(c2ccccc2)N(C)C1c1ccccc1 (stereo not given) | i | i | i | i | i | i
C=CCNc1nc2c(c(=O)[nH]c(=O)n2C)n1CC(O)COc1ccc2ccccc2c1 (stereo not given) | i | nt | i | i | i | i
Cn1cc(S(=O)(=O)Nc2ccc(OC(F)(F)F)cc2)c(=O)n(C)c1=O | i | i | 13µM | i | i | i
CN(CC(=O)Nc1ccc(Cl)c(C(F)(F)F)c1)CC(=O)NC1CCCCC1 | 12µM | i | i | ? | i | i
Cc1ccc2[nH]c(CSc3nnc(NC(=O)COc4ccccc4Cl)s3)cc(=O)c2c1 | nt | nt | nt | i | i | nt
O=C(c1cccc(Cl)c1)N1CCN(c2ccccn2)CC1 | i | i | i | i | i | i
CCOc1ccc(NC(=O)c2cnc3sc(N4CCOCC4)nn3c2=O)cc1 | i | nt | nt | i | i | nt
CN(CC(=O)Nc1cccc(S(=O)(=O)N2CCCC2)c1)CC(=O)Nc1ccc(Cl)c(C(F)(F)F)c1 | 26µM | i | i | ? | i | i
Cn1c(N2CCOCC2)nc2c1c(=O)n(Cc1ccc(Cl)cc1)c(=O)n2C | ? | i | nt | i | i | i
COC1=CC(=O)c2ccccc2C1=O | 23µM | i | i | ? | i | i
O=C(Cc1csc(-c2ccc(Cl)cc2)n1)Nc1cccc(S(=O)(=O)NC2=NCCC2)c1 | 23.1µM | i | i | ? | i | i
Cc1ccc(NC(=O)c2sc3ccccc3c2Cl)cc1 | ? | nt | nt | i | i | nt
CC(C)Oc1ccc(CNC(=O)c2cccc(NC(=O)N3CCSc4ncccc43)c2)cc1 | 23.1µM | nt | nt | i | i | nt
Cc1nc(Nc2ccccc2O)c2oc3ccccc3c2n1 | i | i | i | i | i | i
O=C(/C=C/c1ccccc1)NC(NC(=S)Nc1ccc(Cl)cc1Cl)C(Cl)(Cl)Cl (stereo not given) | 21µM | i | i | ? | i | i
COc1ccc(C/C(N)=N/OC(=O)C(c2ccccc2)c2ccccc2)cc1OC | 23µM | i | i | i | i | i
CCc1nn2c(=O)cc(NC3CNC3)nc2s1 | i | nt | nt | i | nt | nt
O=C(CSc1nc2ccccc2c(=O)n1CCCN1CCOCC1)Nc1cccc(S(=O)(=O)N2CCCCCC2)c1 | 23µM | i | i | ? | i | i
O=C1CCc2cc(S(=O)(=O)Nc3cccc4ccccc34)ccc2N1 | ? | nt | nt | i | nt | nt
CC(=O)N1c2ccc(S(=O)(=O)NCCc3cccc(C)c3)cc2CC1C (stereo not given) | 13µM | nt | nt | i | i | nt
O=C(NCc1ccc(F)cc1)c1ccc(S(=O)(=O)Nc2cccc(C(F)(F)F)c2)cc1 | 23.1µM | i | i | i | i | i
COc1cc(CNC(=O)c2cnc3c(-c4cccc(C)c4)c(C)nn3c2C)cc(OC)c1OC | 21µM | nt | nt | i | i | nt
Cc1cccc(NC(=O)c2nc[nH]c2C(=O)NCCCCCNC(=O)OC(C)(C)C)c1 | 20.6µM | i | i | ? | i | i
